Shown are actives, neighbours in structure and some others; about 6.7% of the full set was active somewhere.
T cruzi growth-1 = inhibitors of T. cruzi proliferation; T. cruzi beta-gal in NIH3T3, GalScreen luminescence, 90 h; inhibition, % at 8.34 µM; 77,000 tested, 5.9% active; AID 624255;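 active = mean inhibition above about 93%, with at least 55% of replicates each passing it, limit read from the data, passing the limit was not always enough; inconclusive = only one of those two conditions holds; inactive = neither condition holds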
C diff HTS = inhibitors of Clostridium difficile growth; Clostridium difficile clinical isolate growth, OD600, 24 h; stronger effect = lower value; growth activity, negative = inhibition, % at 16 µg/mL (by protocol); 86,000 tested, 0.25% active; AID 1259249;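 active = mean growth activity at or below -80% and every replicate also at or below -80%; inconclusive = mean at or below -80% but some replicate above -80%; inactive = mean growth activity above -80%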;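 note: 0% = DMSO wells and -100% = levofloxacin 16 µg/mL wells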
Pf Dd2 growth = inhibitors of Plasmodium falciparum Dd2 growth; 94,000 tested, 2.3% active; activity change, % at 10 µM; P. falciparum Dd2 growth, SYBR Green, 72 h; stronger effect = lower value; in the data active = activity change below about -80%; inconclusive = no clear call, values can overlap the other calls
T cruzi growth-2 = inhibitors of T. cruzi proliferation. shares compounds with T cruzi growth-1. T. cruzi beta-gal in NIH3T3, GalScreen luminescence, 90 h. inhibition, % at 8.35 µM. 5,600 tested, 72% active. AID 651739;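 active = mean replicate inhibition above about 95% and at least 55% of replicates individually reaching it, limit read from the data; inconclusive = only one of the two criteria is met; inactive = neither criterion is met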
T cruzi growth-3 = Trypanosoma cruzi proliferation inhibition; shares compounds with T cruzi growth-1; T. cruzi beta-gal in NIH3T3, GalScreen luminescence, 90 h; inhibition, % at 2.09 µM; 5,600 tested, 21% active;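 active = mean inhibition above about 95%, with at least 55% of replicates also reaching it, limit read from the data; inconclusive = meets just one of the two conditions; inactive = meets neither condition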;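 note: plate controls were neutral control median for no effect and positive control median for full effect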
3T3 cytotox = cytotoxicity in mouse NIH/3T3 fibroblasts; shares compounds with T cruzi growth-1; NIH/3T3 viability, CellTiter-Glo ATP luminescence, 90 h; cytotoxicity (signal decrease), % at 8.35 µM; 5,600 tested, 14% active; AID 651742;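 active = mean signal decrease across replicates above about 35% based on untreated-well scatter, with enough replicates individually passing, limit read from the data; inconclusive = no rule stated though some were filed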;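 note: 0% = median of neutral control wells and 100% = median of positive control wells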
NIH3T3 tox 2 = NIH/3T3 (mouse) viability loss. shares compounds with T cruzi growth-1. NIH/3T3 viability, CellTiter-Glo ATP luminescence, 90 h. inhibition, % at 24.9 µM. 5,600 tested, 56% active. AID 651744;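 active = mean loss of cell viability signal at or above a set limit, and enough replicates individually reaching it; inconclusive = meets only the mean limit or only the replicate share; inactive = meets neither condition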;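 note: 0% = median of neutral control wells and 100% = median of positive control wells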
An asterisk follows results filed as active; ? = inconclusive; / = not tested or not shown.

SMILES | T cruzi growth-1 | C diff HTS | Pf Dd2 growth | T cruzi growth-2 | T cruzi growth-3 | 3T3 cytotox | NIH3T3 tox 2
C[C@@H]1CN([C@@H](C)CO)S(=O)(=O)c2ccc(Br)cc2O[C@H]1CN(C)C(=O)C1CCCCC1 | 74 | 1 | -1 | / | / | / | /
COc1ccccc1-c1cn(CC[C@H]2CC[C@H](NC(=O)NC(C)C)[C@H](CO)O2)nn1 | 24 | 0 | -5 | / | / | / | /
COc1ccccc1C#Cc1ccc([C@H]2[C@@H](CO)N3CCCCN(C(=O)C4CCCC4)C[C@H]23)cc1 | 92 | 4 | -30 | / | / | / | /
C[C@H](CO)N1C[C@H](C)[C@@H](CN(C)Cc2ccncc2)Oc2cc(-c3ccccc3)ccc2S1(=O)=O | 61 | / | -22 | / | / | / | /
CCCC(=O)Nc1ccc2c(c1)C(=O)N(C)C[C@H](OC)[C@H](C)CN(C)[C@H](C)CO2 | 27 | 0 | 4 | / | / | / | /
C[C@H]1CN([C@@H](C)CO)C(=O)Cc2cc(NC(=O)Cc3cn(C)c4ccccc34)ccc2O[C@@H]1CN(C)Cc1ccc(C(=O)Nc2ccccc2N)cc1 | 84 | -1 | -58 | / | / | / | /
C/C=C/c1ccc([C@@H]2[C@H](CO)N3CCCCN(C(=O)Nc4ccc(F)cc4)C[C@@H]23)cc1 | 59 | 56 | 3 | / | / | / | /
O=C(C[C@H]1C[C@@H]2c3cc(NC(=O)NC4CCCC4)ccc3O[C@@H]2[C@@H](CO)O1)NCc1ccncc1 | 28 | 0 | 12 | / | / | / | /
C[C@@H]1CN([C@H](C)CO)S(=O)(=O)c2ccc(/C=C/c3ccccc3)cc2O[C@@H]1CN(C)C(=O)c1ccccc1 | 123* | 5 | -61 | 105* | 77 | 79* | 79*
C/C=C/c1ccc2c(c1)O[C@H](CN(C)C(=O)c1ccc3c(c1)OCO3)[C@@H](C)CN([C@@H](C)CO)S2(=O)=O | 50 | -3 | -42 | / | / | / | /
Cc1noc(C)c1S(=O)(=O)Nc1ccc2c(c1)C(=O)N([C@@H](C)CO)C[C@@H](C)[C@H](CN(C)Cc1ccc(C(F)(F)F)cc1)OCCCC[C@@H](C)O2 | 108* | / | -46 | 103* | 116* | -51 | 105*
C[C@H]1CN([C@@H](C)CO)C(=O)c2cc(NS(=O)(=O)c3ccc(F)cc3)ccc2O[C@@H]1CN(C)Cc1ccc(-c2ccccc2)cc1 | ? | 18 | 24 | 106* | 46 | 2 | 103*
O=C(C1CC1)N1CCCCN2[C@H](CO)[C@@H](c3ccc(-c4cccc(F)c4)cc3)[C@@H]2C1 | 75 | -8 | 12 | / | / | / | /
C[C@@H]1CCCCO[C@@H](CN(C)S(=O)(=O)c2ccc(Cl)cc2)[C@@H](C)CN([C@H](C)CO)C(=O)c2cc(NS(=O)(=O)c3ccccc3)ccc2O1 | 94 | 2 | -54 | / | / | / | /
CN1c2ccc(-c3ccccc3)cc2[C@H]2[C@H](CCN2C(=O)c2ccccc2)[C@H]1CO | 48 | 6 | -23 | / | / | / | /
C[C@@H]1CCCCO[C@@H](CN(C)Cc2ccc3c(c2)OCO3)[C@H](C)CN([C@@H](C)CO)C(=O)c2cc(NC(=O)Nc3ccc(F)cc3)ccc2O1 | 110* | 12 | -66 | 98* | 60 | 31 | 92*
O=C(Nc1ccc(F)cc1)N1CCCCN2[C@H](CO)[C@H](c3ccc(-c4ccccc4F)cc3)[C@@H]2C1 | 115* | -4 | -1 | 108* | 64 | 4 | 52*
O=C(Nc1ccccc1F)N[C@@H]1CC[C@H](CCNS(=O)(=O)c2ccc(F)cc2)O[C@@H]1CO | / | 1 | / | / | / | / | /
COc1ccccc1NC(=O)Nc1ccc2c(c1)C(=O)N(C)C[C@H](OC)[C@@H](C)CN[C@@H](C)CO2 | -3 | 1 | 2 | / | / | / | /
C[C@H](CO)N1C[C@H](C)[C@H](CN(C)Cc2ccc(C(F)(F)F)cc2)Oc2c(NC(=O)c3nc4ccccc4s3)cccc2C1=O | 97* | / | -87* | 100* | 98* | 15 | 93*
COc1ccccc1CN1[C@@H]2CNC[C@H]1C2c1ccc(-c2cccnc2)cc1 (stereo not given in full) | / | 17 | 21 | / | / | / | /
COc1ccccc1NC(=O)Nc1ccc2c(c1)C(=O)N(C)C[C@@H](OC)[C@H](C)CN(Cc1ccccc1Cl)[C@H](C)CO2 | 109* | 0 | -67 | 108* | 113* | 10 | 8
C[C@@H]1CCCCO[C@H](CN(C)C(=O)Nc2ccc(C(F)(F)F)cc2)[C@H](C)CN([C@@H](C)CO)C(=O)c2cc(NS(=O)(=O)c3cccs3)ccc2O1 | 81 | 1 | ? | / | / | / | /
Cc1noc(C)c1S(=O)(=O)Nc1cccc2c1O[C@H](CN(C)Cc1ccc(C(=O)Nc3ccccc3N)cc1)[C@H](C)CN([C@@H](C)CO)C2=O | ? | / | -73 | 101* | 74 | 12 | 36*
